Data on 30 compounds can be found in the supplement of paper PMC6522484.

Assay [1] concerns DLD1. In words: cell viability (CellTiter-Glo) relative to plate median (fraction of plate median); higher = more viable cells. Particulars: 5 µM; treatment time 24 h; reporter: 7TFP. The essentials: (§1)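 Library compounds, at a final 5 µM, stayed on reporter cells for 24 h. The cells were colorectal cancer lines stably transduced with lentiviral TCF/Wnt firefly luciferase reporters, seeded in 384-well plates 24 h before dosing. Firefly luciferase or CellTiterGlo luminescence from parallel plates was normalised to the plate median in webcellHTS2 (additive, no log transformation), and two independent replicates were averaged.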
On the technique in general: In ATP-based viability assays light output follows the ATP content of the culture.

In assay [2] the test system is HCT116. Described as above. To be noted: 5 µM; treatment time 24 h; reporter: TCF4/Wnt. An outline of the steps: as §1
The test system of assay [3] is SW480. Described as above. To be noted: 5 µM; treatment time 24 h; reporter: 7TFP. The essentials:
as §1

In assay [4] the test system is DLD1. In words: TCF/Wnt firefly luciferase reporter signal relative to plate median (fraction of plate median); higher = higher Wnt reporter signal. Particulars: 5 µM; treatment time 24 h; reporter: 7TFP. An outline of the steps: as §1
On the technique in general: A reporter such as luciferase makes a cellular process visible.

The subject of assay [5] is SW480. The description is as above. To be noted: 5 µM; treatment time 24 h; reporter: 7TFP. An outline of the steps: as §1

± gives the standard deviation of the averaged measurements.

For `Cc1onc(-c2ccccc2)c1C(=O)N[C@@H]1C(=O)N2[C@@H]1SC(C)(C)[C@@H]2C(=O)O`, the figures for the cell viability in assay [1], in assay [2] and in assay [3] were 0.978 ± 0.032, 0.891 ± 0.1 and 0.978 ± 0.0014, respectively. In addition, the figures for the “TCF/Wnt firefly luciferase reporter signal” value in assay [4] and in assay [5] were 1.21 ± 0.071 and 1.11 ± 0.028, respectively.

As to `Cc1c(C)c2c(c(C)c1O)CCC(C)(COc1ccc(CC3SC(=O)NC3=O)cc1)O2` (stereo not given), the results for the cell viability in assay [1], in assay [2] and in assay [3] were 1.05 ± 0.085, 1.04 ± 0.071 and 1.06 ± 0.021, respectively. For the same compound, the “TCF/Wnt firefly luciferase reporter signal” value in assay [4] was determined as 0.942 ± 0.11; in assay [5], 1.04 ± 0.021.

On to `CC(=O)O[C@@H]1CC2C(C)(CC[C@H](O)C2(C)C)C2CC[C@]3(C)C(=CC(=O)O[C@H]3c3ccoc3)C21C` (stereo partly drawn) [3beta-HYDROXYDEOXODIHYDRODEOXYGEDUNIN], for which the results for the cell viability in assay [1], in assay [2] and in assay [3] were 1 ± 0.028, 0.963 ± 0.081 and 1.02 ± 0.028, respectively. The “TCF/Wnt firefly luciferase reporter signal” value in assay [4] came to 1.15 ± 0.12; in assay [5] it was 1.12 ± 0.014.

For `CCOC(=O)CCCCCCCCCCCCC1C=CCC1` (stereo not given), the cell viability is 0.9375 ± 0.005 in assay [1], 0.949 ± 0.07 in assay [2] and 0.965 ± 0.05 in assay [3]. Further, the “TCF/Wnt firefly luciferase reporter signal” value turned out to be 0.869 ± 0.034 in assay [4] and 0.873 ± 0.073 in assay [5].

`Cc1c(Nc2ncccc2C(=O)O)cccc1C(F)(F)F`: the cell viability in assay [1] came out at 0.977 ± 0.016; in assay [2] it was 1.1 ± 0.11; in assay [3] it was 1.04 ± 0.042. Further, the “TCF/Wnt firefly luciferase reporter signal” value is 1.11 ± 0.057 in assay [4] and 0.948 ± 0.14 in assay [5].

As to `CC(C)(C)NCC(O)c1ccc(O)c(CO)c1` (stereo not given), the cell viability came out at 0.952 ± 0.096 in assay [1], 1.07 ± 0.092 in assay [2] and 0.922 ± 0.0057 in assay [3]. Moreover, the results for the “TCF/Wnt firefly luciferase reporter signal” value in assay [4] and in assay [5] were 1.06 ± 0.014 and 0.995 ± 0.14, respectively.

For the compound `C[C@@H]1CC[C@@]2(OC1)O[C@H]1C[C@H]3[C@@H]4CC[C@@H]5C[C@@H](O)CC[C@]5(C)[C@H]4CC[C@]3(C)[C@H]1[C@@H]2C`, the cell viability is 0.993 ± 0.038 in assay [1], 1.09 ± 0.05 in assay [2] and 1.01 ± 0.05 in assay [3]. The “TCF/Wnt firefly luciferase reporter signal” value in assay [4] was 0.956 ± 0.09; in assay [5] it was 1.04 ± 0.071.

For the compound `C[C@](N)(Cc1ccc(O)cc1)C(=O)O` [alpha-METHYL-L-TYROSINE], the cell viability in assay [1] amounted to 1.08 ± 0.11; in assay [2], 1.07 ± 0.078; in assay [3], 0.944 ± 0.016. Besides, the “TCF/Wnt firefly luciferase reporter signal” value amounted to 0.896 ± 0.02 in assay [4] and 0.974 ± 0.11 in assay [5].

As to `CC(=O)O[C@H]1CC[C@]2(C)[C@H]3CC=C4[C@@H]5CC(C)(C)CC[C@]5(C(=O)O)CC[C@@]4(C)[C@]3(C)CC[C@H]2C1(C)C`, the cell viability in assay [1] stood at 1.06 ± 0.05; in assay [2], 1.11 ± 0.11; in assay [3] it was 1.02 ± 0.033. Also, the “TCF/Wnt firefly luciferase reporter signal” value in assay [4] stood at 1.03; in assay [5] it was 1.03 ± 0.021.

Take `C=C(C)[C@@H]1C[C@H]2O[C@](O)(C/C(C)=C\C(=O)/C=C(/C)C[C@@H]3OC(=O)[C@]24O[C@@H]34)[C@H]1O` [bipinnatolide F]: the cell viability in assay [1] was 1.02 ± 0.028; in assay [2], 0.943 ± 0.018; in assay [3], 0.94 ± 0.074. The “TCF/Wnt firefly luciferase reporter signal” value came out at 1.01 ± 0.059 in assay [4] and 0.994 ± 0.023 in assay [5].

On to `COc1cc(O)ccc1C(C)=O`, for which the cell viability in assay [1] was found to be 0.941 ± 0.059; in assay [2], 0.97 ± 0.015; in assay [3], 0.92 ± 0.0071. Also, the “TCF/Wnt firefly luciferase reporter signal” value was 0.889 ± 0.054 in assay [4] and 0.97 ± 0.026 in assay [5].

As to `CN(C)CCCO[C@@H]1[C@H]2OC(C)(C)O[C@H]2O[C@@H]1[C@H](O)CO`, the cell viability in assay [1] was 1.04 ± 0.06; in assay [2] it was 0.9935 ± 0.0064; in assay [3], 0.96 ± 0.038. In addition, the “TCF/Wnt firefly luciferase reporter signal” value came out at 0.998 ± 0.14 in assay [4] and 0.972 ± 0.029 in assay [5].

For the compound `Cc1cc(OC(=O)c2c(C)cc(O)cc2O)cc(O)c1C(=O)O`, the results for the cell viability in assay [1], in assay [2] and in assay [3] were 1.08 ± 0.099, 1.03 ± 0.035 and 1.1 ± 0.071, respectively. Also, the “TCF/Wnt firefly luciferase reporter signal” value in assay [4] was 1.03 ± 0.18; in assay [5], 1.06 ± 0.05.

Consider `Cc1cc(O)c2c(c1O)C(=O)c1c(O)cc(C)c(O)c1C2=O`, for which the cell viability stood at 0.979 ± 0.019 in assay [1], 0.968 ± 0.1 in assay [2] and 0.986 ± 0.063 in assay [3]. The “TCF/Wnt firefly luciferase reporter signal” value in assay [4] is 0.964 ± 0.039; in assay [5] it was 1.01 ± 0.014.

As for `Cc1cc(=O)[nH]c(=S)[nH]1`, the cell viability in assay [1] was 1.07 ± 0.05; in assay [2], 1.01 ± 0.072; in assay [3] it was 0.979 ± 0.018. The “TCF/Wnt firefly luciferase reporter signal” value in assay [4] came out at 1.07 ± 0.071; in assay [5], 0.9835 ± 0.0064.

Consider `NC(CO)C(=O)NNCc1ccc(O)c(O)c1O` (stereo not given), for which the cell viability came to 1.03 ± 0.028 in assay [1], 1.07 ± 0.13 in assay [2] and 1.02 ± 0.021 in assay [3]. Also, the “TCF/Wnt firefly luciferase reporter signal” value in assay [4] came to 1.07 ± 0.021; in assay [5], 1.08 ± 0.021.

As for `CO[C@@]1(NC(=O)C(C(=O)O)c2ccc(O)cc2)C(=O)N2C(C(=O)O)=C(CSc3nnnn3C)CO[C@@H]21` (stereo not given in full), the results for the cell viability in assay [1], in assay [2] and in assay [3] were 1.06, 1.02 ± 0.021 and 1.07, respectively. The “TCF/Wnt firefly luciferase reporter signal” value in assay [4] stood at 0.962 ± 0.097; in assay [5], 1.06 ± 0.035.

Take `CCOc1ccc2ccccc2c1C(=O)N[C@@H]1C(=O)N2[C@@H]1SC(C)(C)[C@@H]2C(=O)O`: the figures for the cell viability in assay [1], in assay [2] and in assay [3] were 0.991 ± 0.07, 1.035 ± 0.0071 and 1.06 ± 0.071, respectively. In addition, the “TCF/Wnt firefly luciferase reporter signal” value in assay [4] is 1.1 ± 0.26; in assay [5], 1.12 ± 0.057.

`CC[C@H](/C=C/[C@@H](C)[C@H]1CC[C@H]2[C@@H]3CCC4=CC(=O)CC[C@]4(C)[C@H]3CC[C@]12C)C(C)C`: the figures for the cell viability in assay [1], in assay [2] and in assay [3] were 0.999 ± 0.087, 0.976 ± 0.18 and 1.02 ± 0.041, respectively. Moreover, the “TCF/Wnt firefly luciferase reporter signal” value in assay [4] worked out at 1.05; in assay [5], 1.06 ± 0.028.

Take `C[C@H]1[C@H](C)CC[C@]2(C(=O)O)CC[C@]3(C)C(=CC[C@@H]4[C@@]5(C)C[C@@H](O)[C@H](O)[C@@](C)(CO)[C@@H]5CC[C@]43C)[C@H]12`: the cell viability in assay [1] is 1.04 ± 0.072; in assay [2], 1.1 ± 0.15; in assay [3] it was 1.1 ± 0.021. In addition, the figures for the “TCF/Wnt firefly luciferase reporter signal” value in assay [4] and in assay [5] were 0.974 ± 0.093 and 1.05 ± 0.035, respectively.

In the case of `C[C@]12CC[C@H]3C(=CCc4cc(O)ccc43)[C@@H]1CCC2=O`, the cell viability in assay [1] turned out to be 0.902 ± 0.086; in assay [2], 0.869 ± 0.16; in assay [3] it was 1.01 ± 0.031. Moreover, the “TCF/Wnt firefly luciferase reporter signal” value in assay [4] was determined as 1.07 ± 0.25; in assay [5], 0.98 ± 0.057.

As for `OCc1c[nH]c2ccccc12`, the cell viability in assay [1] was determined as 1.01; in assay [2], 0.93 ± 0.03; in assay [3] it was 0.948 ± 0.042. For the same compound, the figures for the “TCF/Wnt firefly luciferase reporter signal” value in assay [4] and in assay [5] were 1.06 ± 0.064 and 0.992 ± 0.026, respectively.

Consider `NCCS(=O)(=O)O`, for which the cell viability in assay [1] was 1.04 ± 0.021; in assay [2], 1.01 ± 0.061; in assay [3], 0.978 ± 0.02. For the same compound, the “TCF/Wnt firefly luciferase reporter signal” value stood at 0.9735 ± 0.00071 in assay [4] and 1 ± 0.037 in assay [5].

As for `C1CCN2C[C@@H]3C[C@@H](CN4CCCC[C@@H]34)[C@H]2C1`, the values for the cell viability in assay [1], in assay [2] and in assay [3] were 1.08 ± 0.12, 1.04 ± 0.021 and 1.05 ± 0.021, respectively. For the same compound, the figures for the “TCF/Wnt firefly luciferase reporter signal” value in assay [4] and in assay [5] were 1.16 and 0.948 ± 0.053, respectively.

`NS(=O)(=O)c1cc2c(cc1Cl)N=C(CSCc1ccccc1)NS2(=O)=O`: the cell viability worked out at 0.974 ± 0.079 in assay [1], 1.08 ± 0.014 in assay [2] and 0.974 ± 0.066 in assay [3]. Moreover, the results for the “TCF/Wnt firefly luciferase reporter signal” value in assay [4] and in assay [5] were 0.861 ± 0.04 and 1.03 ± 0.042, respectively.

Regarding `C=CCCCCCCCCCCCc1ccco1`, the cell viability in assay [1] was 0.98 ± 0.085; in assay [2], 1 ± 0.069; in assay [3], 1.01 ± 0.035. For the same compound, the figures for the “TCF/Wnt firefly luciferase reporter signal” value in assay [4] and in assay [5] were 0.854 ± 0.0099 and 0.957 ± 0.028, respectively.

Consider `CCOC(=O)[C@@](C)(N)Cc1ccc(O)c(O)c1`, for which the figures for the cell viability in assay [1], in assay [2] and in assay [3] were 1 ± 0.025, 0.93 ± 0.098 and 0.979 ± 0.044, respectively. The “TCF/Wnt firefly luciferase reporter signal” value in assay [4] came out at 1.1 ± 0.12; in assay [5] it was 1.07 ± 0.064.

With `CCOc1ccc2nc3cc(N)ccc3c(N)c2c1`, the cell viability was determined as 1.02 ± 0.11 in assay [1], 1.02 ± 0.074 in assay [2] and 0.999 ± 0.016 in assay [3]. Besides, the figures for the “TCF/Wnt firefly luciferase reporter signal” value in assay [4] and in assay [5] were 1.1 ± 0.085 and 0.925 ± 0.013, respectively.

Turning to `CC(C)(Oc1ccc(CCNC(=O)c2ccc(Cl)cc2)cc1)C(=O)O`, the results for the cell viability in assay [1], in assay [2] and in assay [3] were 1.05 ± 0.014, 1.06 ± 0.064 and 1 ± 0.069, respectively. The “TCF/Wnt firefly luciferase reporter signal” value in assay [4] came out at 0.919 ± 0.016; in assay [5], 0.986 ± 0.02.

As for `NC12CC3CC(CC(C3)C1)C2`, the cell viability in assay [1] came to 0.979 ± 0.028; in assay [2] it was 0.944 ± 0.058; in assay [3] it was 1.04 ± 0.021. In addition, the entries for the “TCF/Wnt firefly luciferase reporter signal” value in assay [4] and in assay [5] were 0.908 ± 0.34 and 1.025 ± 0.0071, respectively.
